# Source: PubChem BioAssay (NCI)
# This is part of a sample that, as a whole, favours compounds with a hit. Of some 79,000 tested, about 15% had one in any assay. Unmarked numbers belong to inactive results. Rule as the data show it: active = growth inhibition above about 70%; inactive = the rest.
# Experiment: NCI Yeast Anticancer Drug Screen. Data for the rad50 strain (AID 155);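 also: 0% = growth of vehicle-only cultures of the same strain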
# Conditions: S. cerevisiae rad50 strain growth inhibition; at 50.0 µM; stronger effect = higher value
# Summary of the method: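 Readout: growth inhibition relative to vehicle-treated cultures. Compound exposure was carried out in a genetically defined yeast strain deficient in DNA damage repair.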
row,Compound,growth inhibition [%]
1,O=C(O)C(c1ccccc1)C(O)C1CCCCC1 (stereo not given),0.8
2,CC(C)C1NC(C(=O)O)C(C)(C)S1 (stereo not given),1.75
3,CCOC(=O)C(=O)Cc1ccccc1[N+](=O)[O-],26.1
4,CC(O)CCNC(=O)c1ccccc1 (stereo not given),-10.4
5,O=c1nc(Oc2ccccc2)nc2ccc(Cl)nn12,3.4
6,CS(=O)(=O)Nc1cccc(C(=O)NN)c1,-8.1
7,C[C@]12CCC(=O)C(O)=C1CCC2=O,2.6
8,CC1=Nc2ccccc2S/C1=C(/C)NN,21.4
9,CC(C)(C)NC(=O)NCC1CCCC1NC(=O)NC(C)(C)C (stereo not given),1.45
10,O=c1c2ccccc2c(=O)n2n1C1CCC2C1,7.05
11,O=C(Nc1cc(Cl)ccc1Cl)c1ccc(Cl)cc1,-1.3
12,CCOC(=O)Nc1ccn(C2OC(COC(C)=O)C(OC(C)=O)C2OC(C)=O)c(=O)n1 (stereo not given),19.9
13,CC(C)NCC1CCCO1 (stereo not given),-6.65
14,CSc1nc(Br)nc2c1ncn2C1CC(Oc2ccc(C)cc2)C(COc2ccc(C)cc2)O1 (stereo not given),13.4
15,CCC1CCCCCC1=O (stereo not given),-34
16,CS(=O)(=O)CC(O)(c1ccc(Cl)cc1)c1ccccn1 (stereo not given),11.5
17,Cc1cc(=O)n(-c2ccc(-c3ccc(-n4c(C)c(C(=O)O)c(C)cc4=O)cc3)cc2)c(C)c1C(=O)O,-45
18,COc1ccc(C(C)=O)cc1CO/N=C1\CSCc2ccccc21,22.9
19,O=C(CC/[N+]([O-])=C/c1ccccc1)OCc1ccccc1,24.9
20,O=C1OC(c2ccc([N+](=O)[O-])cc2)=N/C1=C\c1ccc(Cl)c(Cl)c1,31.9

row,Compound,growth inhibition [%]
1,CCOC(=O)C(C)(Cc1ccco1)C(=O)OCC,-16.1
2,CC(=O)c1cccc(NC(=O)Oc2ccc(Cl)cc2Cl)c1,4.55
3,CCOC(=O)c1[nH]n(-c2ccccc2)c(=O)c1/C=N/C(=S)Nc1ccccc1,-22.3
4,CCOC(=O)NN(C(=O)OCC)C(C)(C)C(C)=O,7.3
5,CCOC(=O)C(=CC(C)(C)C)C(=O)OCC,3.9
6,Cc1ccc(NC(=S)SCc2ccc([N+](=O)[O-])cc2)cc1C,16.5
7,O=C(Cc1ccccc1)Nc1ccccc1,17.9
8,COC(=O)Nc1c2c(nc3ccccc13)-c1ccccc1C(C)(C)C2OC (stereo not given),49.5
9,N=c1c2ccccc2nc2oc3ccccc3n12,48.8
10,CCCCCOS(C)(=O)=O,-4.6
11,NC(=S)N/N=C/c1ccc2c(c1)OCO2,1.55
12,O=C1NC(=O)C(=Nc2cccc3c(=O)[nH][nH]c(=O)c23)C(c2nc3ccccc3s2)C1=O (stereo not given),20.2
13,COC(=O)/C(=C\c1ccccc1[N+](=O)[O-])c1ccc2c(c1)OCO2,23.6
14,CN=C(N)SCCCCCCSC(N)=NC,-1.5
15,Cn1c(=S)[nH]c2cc(Cl)c(Cl)cc21,17.4
16,Cc1n(C)nn[n+]1C,2.65
17,CCOC(=O)c1cc(CC)sc1N,-1.55
18,CNS(=O)(=O)c1ccc(N)cc1,-2.9
19,N#CCCOCCNCCSC(=O)c1ccccc1,36.8
20,CCOC1(C)OC2OC(COC(C)=O)C(OC(C)=O)C(OC(N)=O)C2O1 (stereo not given),-11.8

# Experiment: NCI Yeast Anticancer Drug Screen. Data for the mec2-1 strain (AID 157)
# Conditions: S. cerevisiae mec2-1 strain, at 50.0 µM, stronger effect = higher value
# Summary of the method: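 Cells of the genetically defined mec2-1 yeast strain are incubated with test compound. Inhibition of growth is calculated against vehicle-treated controls.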
row,Compound,growth inhibition [%]
1,O=C(O)C(c1ccccc1)C(O)C1CCCCC1 (stereo not given),-1.75
2,CC(C)C1NC(C(=O)O)C(C)(C)S1 (stereo not given),6.6
3,CCOC(=O)C(=O)Cc1ccccc1[N+](=O)[O-],0.1
4,CC(O)CCNC(=O)c1ccccc1 (stereo not given),-16.2
5,O=c1nc(Oc2ccccc2)nc2ccc(Cl)nn12,31.4
6,CS(=O)(=O)Nc1cccc(C(=O)NN)c1,-16.2
7,C[C@]12CCC(=O)C(O)=C1CCC2=O,-7.35
8,CC1=Nc2ccccc2S/C1=C(/C)NN,8.55
9,CC(C)(C)NC(=O)NCC1CCCC1NC(=O)NC(C)(C)C (stereo not given),-4.95
10,O=c1c2ccccc2c(=O)n2n1C1CCC2C1,-0.55
11,O=C(Nc1cc(Cl)ccc1Cl)c1ccc(Cl)cc1,-14.5
12,CCOC(=O)Nc1ccn(C2OC(COC(C)=O)C(OC(C)=O)C2OC(C)=O)c(=O)n1 (stereo not given),-11.4
13,CC(C)NCC1CCCO1 (stereo not given),-23.2
14,CSc1nc(Br)nc2c1ncn2C1CC(Oc2ccc(C)cc2)C(COc2ccc(C)cc2)O1 (stereo not given),4.3
15,CCC1CCCCCC1=O (stereo not given),-27.2
16,CS(=O)(=O)CC(O)(c1ccc(Cl)cc1)c1ccccn1 (stereo not given),0.85
17,Cc1cc(=O)n(-c2ccc(-c3ccc(-n4c(C)c(C(=O)O)c(C)cc4=O)cc3)cc2)c(C)c1C(=O)O,6.35
18,COc1ccc(C(C)=O)cc1CO/N=C1\CSCc2ccccc21,12.4
19,O=C(CC/[N+]([O-])=C/c1ccccc1)OCc1ccccc1,20.8
20,O=C1OC(c2ccc([N+](=O)[O-])cc2)=N/C1=C\c1ccc(Cl)c(Cl)c1,21.8

row,Compound,growth inhibition [%]
1,CCOC(=O)C(C)(Cc1ccco1)C(=O)OCC,-10.3
2,CC(=O)c1cccc(NC(=O)Oc2ccc(Cl)cc2Cl)c1,17.9
3,CCOC(=O)c1[nH]n(-c2ccccc2)c(=O)c1/C=N/C(=S)Nc1ccccc1,-10.6
4,CCOC(=O)NN(C(=O)OCC)C(C)(C)C(C)=O,5.35
5,CCOC(=O)C(=CC(C)(C)C)C(=O)OCC,19.1
6,Cc1ccc(NC(=S)SCc2ccc([N+](=O)[O-])cc2)cc1C,14.8
7,O=C(Cc1ccccc1)Nc1ccccc1,-21.1
8,COC(=O)Nc1c2c(nc3ccccc13)-c1ccccc1C(C)(C)C2OC (stereo not given),12.6
9,N=c1c2ccccc2nc2oc3ccccc3n12,12
10,CCCCCOS(C)(=O)=O,-14.2
11,NC(=S)N/N=C/c1ccc2c(c1)OCO2,25.8
12,O=C1NC(=O)C(=Nc2cccc3c(=O)[nH][nH]c(=O)c23)C(c2nc3ccccc3s2)C1=O (stereo not given),-9.7
13,COC(=O)/C(=C\c1ccccc1[N+](=O)[O-])c1ccc2c(c1)OCO2,-10.1
14,CN=C(N)SCCCCCCSC(N)=NC,0
15,Cn1c(=S)[nH]c2cc(Cl)c(Cl)cc21,-3.05
16,Cc1n(C)nn[n+]1C,-8.35
17,CCOC(=O)c1cc(CC)sc1N,-9.75
18,CNS(=O)(=O)c1ccc(N)cc1,-5.6
19,N#CCCOCCNCCSC(=O)c1ccccc1,4.05
20,CCOC1(C)OC2OC(COC(C)=O)C(OC(C)=O)C(OC(N)=O)C2O1 (stereo not given),0.05
